Results published in PubChem BioAssay AID463190 (Sanford-Burnham Center for Chemical Genomics, 2010).
The campaign covered roughly 330,000 compounds. About 7,300 (2.2%) were called active. This is one part of a sample in which actives are shown more often than they occur. Unmarked numbers belong to inactive results.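 How the source made its calls: active means inhibition of at least 40%; inactive means the rest.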

Test: growth inhibition of tim10-1 ts yeast – luminescence, uHTS, primary screen (AID 463190);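 further: mutant grown at 25 °C; 0% = DMSO wells with yeast and 100% = wells holding no yeast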
Conditions: S. cerevisiae tim10-1 ts strain growth, BacTiter-Glo, 24 h; at 20 µM; hits give high values
In the case of `c1c2c(cc3sc(N4CCCCC4)nc13)OCCO2`, the inhibition is reported as 43.1% (active). In the case of `O=C(COC(=O)c1ccccc1Br)Nc1nnc(-c2ccccc2)o1`, the inhibition is reported as 0.631%. `C/C=C/c1ccc(OCCCCN2CCC(C)CC2)c(OC)c1` gave an inhibition of 15.8%. With `O=C(NC1CCCCC1)c1ccc(-c2ccc(Cl)cc2)o1` the inhibition was 46.1% (active). With `COCCNC(=O)/C(C#N)=C/c1cccc(OCc2ccccc2)c1` the inhibition was 52.7% (active). For `O=C(COc1ccccc1Cl)N1N=C(c2cccs2)CC1c1ccco1` (centres undefined), the inhibition was 40.8% (active). In the case of `CCCc1[nH]nc2c1C(c1ccc(Br)s1)C(C#N)=C(N)O2` (centres undefined), the inhibition is reported as 83% (active). Work on `CN1CCc2c(sc3c2c(NCc2ccco2)nc2nnnn23)C1` yielded an inhibition of 21.9%. For `O=C(CN1CCN(c2ccc(F)cc2)CC1)Nc1cccc(C(F)(F)F)c1`, the inhibition was 41.1% (active). For `CC(C)(C)c1ccc(C(=O)NNC(=O)Cc2ccccc2)cc1`, the inhibition was -12.1%. `O=C(COC(=O)C1CC2C=CC1C2)Nc1ccccc1` (centres undefined) showed an inhibition of 13.3%. For `COc1ccc(N2C(=O)CC(Sc3n[nH]c(-c4ccc(C)cc4)n3)C2=O)cc1` (centres undefined), the inhibition was 54.7% (active). In the case of `CCCc1nn2c(=O)cc(CSCC(=O)Nc3cccc(C)c3)nc2s1`, the inhibition is reported as 5.18%. `C/C(CC(=O)Nc1cccc(F)c1)=N\NC(=O)C(=O)NC1CCCCC1` gave an inhibition of 15.5%. With `Cc1ccc(N2C(=O)C3C4C=CC(CC4)C3C2=O)cc1Br` (centres undefined) the inhibition was 6.71%. Compound `CCOC(=O)Cn1c(O)c(N=NC(=O)CNC(=O)Cc2ccccc2)c2ccccc21` has an inhibition of -11.5%. For `CCOC(=O)c1c(-c2ccccc2)oc2cc(Br)c(O)cc12`, the inhibition was 48.2% (active). With `Cc1ccc(-c2cn3cc(C)ccc3n2)cc1` the inhibition was 51.8% (active). In the case of `COc1cccc(-n2c(=S)sc3c(=O)n(-c4ccccc4OC)c(SCC4OCCO4)nc32)c1`, the inhibition is reported as 4.35%. Compound `Cn1cccc1/C=N/NC(=O)CNc1cccc2ccccc12` has an inhibition of 13.6%. With `COc1ccccc1N1CCN(C(=O)c2ccc(Cl)c(S(=O)(=O)N3CCCC3)c2)CC1` the inhibition was 22%. For `Cc1ccc(OS(=O)Nc2cccc3nccnc23)cc1` (centres undefined), the inhibition was 54.6% (active). `COc1ccc(C)cc1S(=O)(=O)NCCc1ccccc1` showed an inhibition of 22.2%. For `O=c1oc(-c2ccccc2NS(=O)(=O)c2ccc(Cl)cc2)nc2ccccc12`, the inhibition was 39.6%. In the case of `O=C(Nc1ccc(Cl)c(Cl)c1)c1ccccc1NC(=O)C1CC=CCC1C(=O)O` (centres undefined), the inhibition is reported as 14.6%. In the case of `OCC[C@H]1C[C@H](O)[C@@H](O)[C@]2(Cc3ccccc3CO2)O1`, the inhibition is reported as 19%. In the case of `CCC(C)N(C)C1CCN(C(=S)Nc2ccc(OC)cc2)CC1` (centres undefined), the inhibition is reported as 2.23%. Work on `COc1cc(CN2CCC(n3nccc3NC(=O)CCCc3ccccc3)CC2)ccc1O` yielded an inhibition of 25.4%. `NC(=O)N/N=C\c1cccs1` showed an inhibition of -3.46%. With `COc1c(C(=O)N2CCCC2)ccc2ccccc12` the inhibition was 6%. For `Cc1cc(C)c([N+](=O)[O-])cc1-c1ccc(/C=N/NC(=O)c2nonc2N)o1`, the inhibition was -16.4%. With `CCC(=O)Nc1nc(C)c(C(=O)Nc2cccc(Cl)c2)s1` the inhibition was 2.36%. With `CCCC1OC23CCCCC2C(C#N)(C#N)C1(C#N)C(=N)O3` (centres undefined) the inhibition was 13%. Work on `O=C(Cc1ccccn1)c1ccc(O)cc1O` yielded an inhibition of 4.18%. For `CC(C)(Oc1ccc(C2CC2(Cl)Cl)cc1)C(=O)O` (centres undefined), the inhibition was 9.95%. Compound `Cc1ccc(N2CCN(C(=O)c3cccs3)CC2)c(C)c1` has an inhibition of -6.62%. In the case of `COc1ccc(CNC(=O)C2(CC3CC(c4ccccc4)=NO3)CCN(C(=O)c3cccc(O)c3)CC2)cc1` (centres undefined), the inhibition is reported as 2.25%. In the case of `Cn1nc(C(F)(F)F)c(C(=O)Nc2cccc(C(F)(F)F)c2)c1SCc1ccc(Cl)cc1`, the inhibition is reported as 36%. For `COc1ccc(S(=O)(=O)N2CCCCC2)cc1NC(=O)COc1ccccc1`, the inhibition was 7.99%. For `COc1ccc(-n2cc(-c3ccccc3)c3c(=S)nc[nH]c32)cc1`, the inhibition was 40.1% (active). Compound `Cc1cccc(C)c1NC(=O)CSc1nnc(-c2ccccc2)n1Cc1ccc2c(c1)OCO2` has an inhibition of 21.2%. In the case of `O=c1c(Cl)c(NCc2ccc(F)cc2Cl)cnn1C12CC3CC(CC(C3)C1)C2`, the inhibition is reported as 43.1% (active). In the case of `CCCCC(=O)Nc1nc(C)c(-c2csc(Nc3ccc(Cl)cc3)n2)s1`, the inhibition is reported as 42.5% (active). For `O=C(Nc1ccc2oc(-c3ccc4ccccc4c3)nc2c1)c1cccs1`, the inhibition was 3.31%. `O=C(NCCc1ccco1)c1nn(Cc2ccccc2)c(=O)c2ccccc12` gave an inhibition of 14.5%. Compound `OCCC1CN(Cc2ccccc2-c2ccco2)CCN1Cc1ccsc1` (centres undefined) has an inhibition of 17.5%. With `Cc1cc(Nc2ccc(Br)cc2)nc2ccccc12` the inhibition was 29.6%. For `CCCCCCC(=O)Nc1nc(C)c(-c2csc(Nc3cccc(OC)c3)n2)s1`, the inhibition was 14.8%. Work on `CCCNC(=O)CCn1cc(-c2ccc(OC)cc2)nc1CCN` yielded an inhibition of -4.9%. With `CCCc1nc2c(c(=O)c3ccccc3n2C)c(=O)n1C1CCCCCC1` the inhibition was 43.1% (active). Compound `CC(=O)Oc1ccc(C(=O)Nc2nccs2)cc1` has an inhibition of 8.42%. With `C/C(=N\NC(=S)NCc1ccccc1)c1ccc(Cl)cc1` the inhibition was 22.9%. `Cc1ccc(C)c(N2CCN(C(=O)CCCCCn3c(=S)[nH]c4ccc(N5CCOCC5)cc4c3=O)CC2)c1` gave an inhibition of 0.092%. Compound `Cc1[nH]c2ccc(C(=O)N3CCN(C)CC3)cc2c1C` has an inhibition of -12.6%. Compound `O=C(NN1CCOCC1)c1cccc(F)c1` has an inhibition of -9.56%. Compound `Cc1cc2ccccn2c1C(=O)c1cccc(F)c1` has an inhibition of -8.04%. For `COc1ccc(C(=O)Nc2ccccc2C(=O)N/N=C/c2ccc(O)c(OC)c2)cc1`, the inhibition was 97% (active). With `Cc1nc2ccccn2c1C(=O)NN=C1CCN(C)CC1` the inhibition was 1.25%. Work on `O=C1CCCc2c1[nH]c1ccc(Br)cc21` yielded an inhibition of 13.5%. In the case of `CC(C)c1ccc(S(=O)(=O)NC2CCCC2)cc1`, the inhibition is reported as 19%. `Cc1csc(NC(=S)Nc2cccc(Cl)c2)n1` gave an inhibition of 29.1%. Compound `O=C(O)CC12CC3CC(C1)CC(n1ncc(NCc4ccc(F)cc4)c(Cl)c1=O)(C3)C2` has an inhibition of 0.72%. In the case of `Cn1cc(CN2CCCCC2c2ccccn2)c(-c2ccc3c(c2)OCCO3)n1` (centres undefined), the inhibition is reported as 9.13%. In the case of `CCOC(=O)c1ccc(NC(=O)c2nc[nH]c2C(=O)NCc2ccccc2)cc1`, the inhibition is reported as 41.1% (active). In the case of `NS(=O)(=O)c1ccc(N=Nc2c(O)[nH]c3ccc(Br)cc23)cc1`, the inhibition is reported as -13%. For `C=C(C)c1cccc(C(C)(C)NC(=O)NCCN(CC)CC)c1`, the inhibition was 15.8%. Work on `NS(=O)(=O)c1ccc(CCNC(=O)Nc2ccc(Cl)cc2)cc1` yielded an inhibition of 8.7%. `Cc1cc(NC(=O)CSc2nc(C(C)C)nc3sc4c(c23)CCC(C)C4)no1` (centres undefined) showed an inhibition of 4.7%. `C=CC[C@@H](CC(=O)NCCO)C(=O)N[C@H](C)COC(=O)[C@@H](CC=C)CC(=O)OC(C)(C)C` showed an inhibition of -5.11%. With `CN(c1ccccc1)S(=O)(=O)c1ccc(NC(=O)COc2ccccc2)cc1` the inhibition was 40.2% (active). For `Cc1c(NC(=O)Nc2ccccc2Cl)sc(=S)n1C`, the inhibition was 12%. Work on `CC1=C(C(N)=O)C(c2ccc(F)cc2)n2nc(CCCO)nc2N1` (centres undefined) yielded an inhibition of 15.6%. In the case of `CN(C(=O)CC(NC(=O)c1ccccc1)(c1ccccc1)c1ccccc1)c1ccccc1`, the inhibition is reported as 41.7% (active). `CCOc1ccccc1N(CC(=O)NC1CCCCC1)C(=O)CCCC(=O)Nc1ccccn1` showed an inhibition of 10.6%. Compound `CC(=O)O[C@H]1c2ccccc2-c2ccccc2[C@@H]1OC(C)=O` has an inhibition of 4.4%. In the case of `Cc1[nH]n(-c2ccccc2)c(=O)c1N=Nc1ccccc1C(=O)N1CCCCC1`, the inhibition is reported as 22.5%. `COc1ccc(C(=O)COC(=O)COc2ccc(C)c(C)c2)cc1` showed an inhibition of 10.1%. Work on `COc1ccc(C(=O)OCC(=O)NCC2CCCO2)cc1[N+](=O)[O-]` (centres undefined) yielded an inhibition of -1.22%. `Cc1onc(-c2ccccc2Cl)c1C(=O)N(Cc1ccc(N(C)C)cc1)C(C)C` showed an inhibition of 23.4%. Work on `COC(=O)C(NS(=O)(=O)c1ccc(F)cc1)c1ccccc1` (centres undefined) yielded an inhibition of 13.7%. `CC(C)(C)Cc1nnc(NC(=O)c2cc(-c3ccccc3)nc3ccccc23)s1` showed an inhibition of 23.3%. In the case of `Cc1oc(CC(C)C)c(CN2CCCC2)c1C(=O)O`, the inhibition is reported as 3.08%. `CCN(C(=O)Cc1c(C(=O)O)n(CC)c2ccccc12)c1ccccc1C` showed an inhibition of 19.7%. Compound `CCOC(=O)C1(CCOc2ccccc2)CCN(Cc2cc(OC)cc(OC)c2)CC1` has an inhibition of 30.7%. Compound `Cc1nn(-c2ccccc2)c2c1C(c1ccc(F)cc1)C(C#N)=C(N)O2` (centres undefined) has an inhibition of 24%. In the case of `COc1ccc2c(c1)O/C(=C\c1ccccc1O)C2=O`, the inhibition is reported as 18%. `COC(=O)C1(CCSC)NC(c2ccc(OC)cc2OC)C2C(=O)N(c3cccc(C(C)=O)c3)C(=O)C21` (centres undefined) showed an inhibition of 8.92%. Work on `Cn1sc(=O)c2cc(S(=O)(=O)NC3CC3)ccc21` yielded an inhibition of 22.8%. With `NC(=O)C1CCN(C(=O)/C(=C/c2ccco2)NC(=O)c2ccccc2)CC1` the inhibition was -8.85%. Compound `CCCN(c1ccc(C)cc1)c1nc(=O)c2cccnc2s1` has an inhibition of 15.2%. Compound `COc1cc([N+](=O)[O-])ccc1NC(=O)CN1CCCC1` has an inhibition of 6.08%. Compound `Cc1cc(C)n(Cc2cnc(N3CCOCC3)s2)n1` has an inhibition of 10.6%. In the case of `CC(c1ccco1)N(C(=O)Nc1ccccc1)C1CCCCC1` (centres undefined), the inhibition is reported as 48.1% (active). Compound `CCOc1ccc(-n2c(SCC(=O)NC3CCS(=O)(=O)C3)nnc2-c2cccnc2)cc1` (centres undefined) has an inhibition of 7.61%.
